Our source for the cytotoxicity call values is the antibiotic and cytotoxicity screens of Wong et al. (2023).

Screen size: about 39,000 compounds; about 3,300 (8.5%) were called active. The full list was thinned out, with actives kept by preference.

The test system of the assay is HepG2. As to the kind of experiment: cytotoxicity call (relative viability < 0.9). The conditions noted are these: 10 µM.
Turning to `C[C@@H]1CN([C@H](C)CO)C(=O)c2cc(NC(=O)C3CCCCC3)ccc2O[C@H]1CN(C)Cc1ccc(C(F)(F)F)cc1`, the cytotoxicity call is “inactive”. With `C[C@@H]1CCCCO[C@@H](CN(C)C(=O)Nc2ccc(C(F)(F)F)cc2)[C@H](C)CN([C@H](C)CO)C(=O)c2cc(NS(=O)(=O)c3cccs3)ccc2O1`, the cytotoxicity call was “active”.

On to `CCCCCCCCCCCCCCCC(=O)OC[C@H](NC(=O)C(Cl)Cl)[C@H](O)c1ccc([N+](=O)[O-])cc1`, for which the cytotoxicity call was “inactive”. Regarding `C[C@@H]1CN([C@H](C)CO)C(=O)c2cc(NC(=O)Nc3ccc(F)cc3)ccc2O[C@@H](C)CCCCO[C@H]1CN(C)Cc1ccccc1`, the cytotoxicity call was “active”. Consider `Cc1noc(C)c1NC(=O)N(C)C[C@@H]1Oc2ncc(C#CCN(C)C)cc2C(=O)N([C@@H](C)CO)C[C@H]1C`, for which the cytotoxicity call is “inactive”.

Take `C[C@@H]1CCCCO[C@@H](CN(C)C(=O)Cc2ccccc2)[C@H](C)CN([C@@H](C)CO)C(=O)c2cc(NC(=O)Nc3ccccc3)ccc2O1`: the cytotoxicity call is “inactive”.

Consider `COc1ccc(S(=O)(=O)Nc2ccc3c(c2)C(=O)N([C@@H](C)CO)C[C@@H](C)[C@@H](CN(C)C(=O)Nc2c(C)noc2C)OCCCC[C@@H](C)O3)cc1`, for which the cytotoxicity call was “inactive”.

For the molecule `O=C1NC(=O)[C@@]2(CCOc3ccc(F)cc32)N1`, the cytotoxicity call was “inactive”.

Take `O=C(C[C@H]1CC[C@@H]2[C@H](COC[C@@H](O)CN2C(=O)c2ccncc2)O1)NC1CCC1`: the cytotoxicity call is “inactive”. Regarding `C[C@H]1CN([C@@H](C)CO)C(=O)Cc2cc(NC(=O)CCC(F)(F)F)ccc2O[C@@H]1CN(C)Cc1ccc(Oc2ccccc2)cc1`, the cytotoxicity call was “inactive”. `COc1ccc2c3c(n(c2c1)C)[C@@H](CO)N(CC1CCOCC1)C[C@]13CN(C1)C(=O)Cc1cccnc1`: the cytotoxicity call was “inactive”.

With `CCCCCCCCCCCCCCCC(=O)CCO`, the cytotoxicity call was “inactive”. Regarding `C[C@@H]1CN([C@@H](C)CO)C(=O)Cc2cc(NC(=O)Cc3cn(C)c4ccccc34)ccc2O[C@@H]1CN(C)C(=O)Nc1ccc(C(F)(F)F)cc1`, the cytotoxicity call was “inactive”. With `COc1ccc(S(=O)(=O)Nc2ccc3c(c2)C(=O)N([C@H](C)CO)C[C@@H](C)[C@H](CN(C)Cc2ccc(Cl)c(Cl)c2)OCCCC[C@H](C)O3)cc1`, the cytotoxicity call was “active”. `O=C(NO)c1cccc(C(=O)N/N=C/[C@H](O)[C@@H](O)[C@H](O)[C@H](O)CO[C@H]2O[C@H](CO)[C@H](O)[C@H](O)[C@H]2O)c1`: the cytotoxicity call is “inactive”.

In the case of `C[C@H](CO)N1C[C@H](C)[C@@H](CN(C)Cc2ccc(C(=O)O)cc2)Oc2c(NC(=O)C3CCOCC3)cccc2C1=O`, the cytotoxicity call is “inactive”. The value for `COc1ccc(S(=O)(=O)N(C)C[C@@H]2Oc3ccc(NC(=O)Nc4cccc(C(F)(F)F)c4)cc3CC(=O)N([C@@H](C)CO)C[C@@H]2C)cc1Cl` was “active”; that for `Cc1noc(C)c1NC(=O)Nc1ccc2c(c1)C(=O)N([C@H](C)CO)C[C@H](C)[C@@H](CN(C)C(=O)Nc1cccc3ccccc13)OCCCC[C@H](C)O2` was “inactive”; that for `CN1CCN(C(=O)C[C@@H]2CC[C@H]3[C@H](COc4ccc(NC(=O)C5CCOCC5)cc4C(=O)N3C)O2)CC1` was “inactive”. The value for `COc1ccc(S(=O)(=O)Nc2cccc3c2O[C@H](CN(C)Cc2ccc(-c4ccccc4)cc2)[C@@H](C)CN([C@H](C)CO)C3=O)cc1` was “active”; that for `Cc1cc(O)cc2c1O[C@](C)(CCC[C@H](C)CCC[C@H](C)CCCC(C)C)CC2` was “inactive”; that for `CCCCCCCCCCCCCCCCCCCCCCO` was “active”. Consider `C[C@@H]1CN([C@H](C)CO)C(=O)Cc2cc(NC(=O)Nc3ccc4c(c3)OCO4)ccc2O[C@H]1CN(C)S(=O)(=O)c1cn(C)cn1`, for which the cytotoxicity call is “inactive”.

On to `Cc1c(Cl)cccc1Nc1ccccc1C(=O)O`, for which the cytotoxicity call was “inactive”. `COc1ccc(CN(C)C[C@H]2OCCCC[C@@H](C)Oc3ccc(NC(=O)Nc4c(C)noc4C)cc3C(=O)N([C@@H](C)CO)C[C@@H]2C)cc1`: the cytotoxicity call is “inactive”.

As for `C[C@@H]1CN([C@H](C)CO)C(=O)Cc2cc(NC(=O)Nc3ccc(C(F)(F)F)cc3)ccc2O[C@@H]1CN(C)S(C)(=O)=O`, the cytotoxicity call was “inactive”.

Consider `O=C(N[C@@H]1CC[C@H](CCNS(=O)(=O)c2ccc(F)cc2)O[C@H]1CO)C1CC1`, for which the cytotoxicity call was “inactive”. As for `CCS(=O)(=O)CCn1c([N+](=O)[O-])cnc1C` [listing 1 of 2 here], the entry is “active”; as for `CCS(=O)(=O)CCn1c([N+](=O)[O-])cnc1C` [listing 2 of 2 here], “inactive”; as for `C[C@@H]1CCCCO[C@@H](CN(C)CC2CC2)[C@H](C)CN([C@H](C)CO)C(=O)c2cc(NS(C)(=O)=O)ccc2O1`, “inactive”. `CC(C)NC(=O)Nc1ccc2c(c1)C(=O)N([C@H](C)CO)C[C@H](C)[C@@H](CN(C)Cc1ccc(C(F)(F)F)cc1)OCCCC[C@@H](C)O2`: the cytotoxicity call is “inactive”. As for `CC(C)NC(=O)Nc1ccc2c(c1)C(=O)N([C@H](C)CO)C[C@@H](C)[C@@H](CN(C)C(=O)C1CCCCC1)OCCCC[C@H](C)O2`, the entry is “inactive”; as for `NC1CCCCC1N.O=C1[O][Pt][O]C1=O` (stereo unspecified), “active”; as for `C[C@H](CO)N1C[C@H](C)[C@@H](CN(C)CC2CCCCC2)OCCCC[C@H](C)Oc2ccc(NC(=O)C3CCCCC3)cc2C1=O`, “inactive”. For the molecule `O=S1(=O)CC[C@H](N[C@H]2CCS(=O)(=O)C2)C1`, the cytotoxicity call was “inactive”. With `CN(Cc1cc(Br)cc(Br)c1N)C1CCCCC1.Cl`, the cytotoxicity call is “inactive”. Regarding `O=C(O)c1cc(=O)cc(C(=O)O)o1`, the cytotoxicity call is “inactive”.

With `CN(C)CCCCNC(=O)[C@H]1C[C@H]2C(=O)NCC(=O)N2[C@H]1c1cccc(OCCO)c1`, the cytotoxicity call was “inactive”. `CNC(=O)C[C@@H]1CC[C@@H]2[C@H](COC[C@@H](O)CN2C(=O)c2ccccn2)O1`: the cytotoxicity call is “inactive”. The value for `C[C@@H]1CN([C@H](C)CO)C(=O)c2cccc(NC(=O)C3CCOCC3)c2O[C@@H]1CN(C)Cc1ccncc1` was “inactive”; that for `C[C@@H]1CN([C@H](C)CO)C(=O)c2cc(NC(=O)CCCCCC(=O)Nc3ccccc3N)ccc2O[C@@H]1CN(C)Cc1ccc(C(F)(F)F)cc1` was “inactive”.

For the molecule `O=C(Nc1ccc(-c2nc3cc(NC(=O)c4ccccc4[N+](=O)[O-])ccc3o2)cc1)c1ccccc1[N+](=O)[O-]`, the cytotoxicity call is “active”. As for `O=S(=O)(NCCN(C/C=C/c1ccc(F)cc1)C/C=C/c1ccc(F)cc1)c1cccc2cnccc12`, the cytotoxicity call is “inactive”.

Take `C[C@@H]1CCCCO[C@@H](CN(C)C(=O)c2ccncc2)[C@H](C)CN([C@H](C)CO)C(=O)c2cc(NS(=O)(=O)c3cn(C)cn3)ccc2O1`: the cytotoxicity call was “inactive”. As for `C[C@@H]1CN([C@H](C)CO)C(=O)Cc2cc(NC(=O)Cn3cnnn3)ccc2O[C@H]1CN(C)Cc1ccccc1`, the entry is “inactive”; as for `COc1cccn(CC(=O)N2CCO[C@@H](CCN)C2)c1=O`, “inactive”; as for `N=C(N)NCCS`, “inactive”. For `C[C@H](O)C#Cc1ccc2c(c1)O[C@@H](CN(C)C(=O)c1ccncc1)[C@H](C)CN([C@H](C)CO)S2(=O)=O`, the cytotoxicity call was “inactive”.

As for `C[C@H]1CN([C@@H](C)CO)C(=O)Cc2cc(NC(=O)CCC(F)(F)F)ccc2O[C@@H]1CN(C)Cc1ccc(Cl)c(Cl)c1`, the cytotoxicity call was “inactive”.

Regarding `C[C@@H]1CN([C@@H](C)CO)C(=O)c2cc(NS(=O)(=O)c3cccs3)ccc2O[C@@H](C)CCCCO[C@@H]1CN(C)Cc1ccc(C(F)(F)F)cc1`, the cytotoxicity call was “inactive”. As to `COc1ccc(S(=O)(=O)N(C)C[C@@H]2Oc3ccc(NC(=O)NC(C)C)cc3C(=O)N([C@H](C)CO)C[C@H]2C)cc1`, the cytotoxicity call was “inactive”. As for `O=C(C[C@@H]1CC[C@H]2[C@@H](COC[C@H](O)CN2S(=O)(=O)c2ccccc2)O1)NCc1ccc(-c2ccccc2)cc1`, the entry is “inactive”; as for `C=CCOC(=O)[C@@H]1[C@H]2C(=O)O[C@H](c3ccccc3)[C@H](c3ccccc3)N2[C@H](c2ccc(OCCOC(=O)[C@@H]3C[C@@H]4C(=O)N[C@@H](CC(C)C)C(=O)N4[C@@H]3c3ccc(O)cc3)cc2)[C@@]12C(=O)Nc1ccc(I)cc12`, “inactive”; as for `CC(C)NC(=O)Nc1cccc2c1O[C@@H](CN(C)S(=O)(=O)c1ccc(Cl)cc1)[C@@H](C)CN([C@H](C)CO)C2=O`, “inactive”. Take `C[C@@H]1CN([C@@H](C)CO)C(=O)c2cccc(NC(=O)Nc3ccccc3)c2O[C@H]1CN(C)Cc1ccc(C(=O)Nc2ccccc2N)cc1`: the cytotoxicity call was “inactive”. For the molecule `COc1ccc(S(=O)(=O)N(C)C[C@H]2OCc3cn(nn3)CCCC(=O)N([C@H](C)CO)C[C@H]2C)cc1`, the cytotoxicity call was “inactive”. The value for `C[C@@H]1CCCCO[C@H](CN(C)C(=O)Cc2ccccc2)[C@@H](C)CN([C@@H](C)CO)C(=O)c2cc(NC(=O)Nc3ccc(F)cc3)ccc2O1` was “inactive”. The value for `C[C@@H]1CCCCO[C@H](CN(C)S(=O)(=O)c2ccc(Cl)cc2)[C@H](C)CN([C@@H](C)CO)C(=O)c2cc(NC(=O)Nc3ccc4c(c3)OCO4)ccc2O1` was “active”. On to `C[C@H]1CN([C@@H](C)CO)C(=O)Cc2cc(NC(=O)Nc3cccc4c3CCCC4)ccc2O[C@H]1CN(C)S(=O)(=O)c1ccc(Oc2ccccc2)cc1`, for which the cytotoxicity call is “active”. The value for `C[C@@H]1CCCCO[C@H](CN(C)CC2CCCCC2)[C@H](C)CN([C@@H](C)CO)C(=O)c2cc(NC(=O)Nc3ccccc3)ccc2O1` was “active”; that for `C[C@H]1CN([C@@H](C)CO)C(=O)c2cc(C#Cc3ccncc3)cnc2O[C@H]1CN(C)C(=O)c1ccccc1F` was “inactive”.
